Screens: PubChem, National Center for Advancing Translational Sciences (NCATS)
SKOV3 invasion: inhibitors of ovarian cancer cell adhesion and invasion in omental model; SKOV3ip1-GFP adhesion/invasion on 3D omental model, fluorescence; Potency, µM (doses to about 45.8 µM), actives largely listed as inhibitors; hit rate 0.1% among 46,000; note: nearly all actives have a fitted effect of over 65% in size
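qHTS, 4-pt dose (0.36-46 umol/L); SKOV3ip1-GFP, 1,200 cells/well, no FBS; primary omental fibroblast/mesothelial co-culture 48 h pre-grown; 2 h RT + 16 h 37 C; PBS wash, 4% PFA; GFP count 488/509 nm.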
mTORC1 inh: inhibitors of mTORC1 signaling in Tsc2-/- p53-/- MEF cells | Potency, µM (titrated, usually from 38.3 µM), actives largely listed as inhibitors | Tsc2-/- p53-/- MEF, phospho-rpS6 immunofluorescence/PI, 24 h | hit rate 0.78% among 44,000; note: nearly all actives have a fitted effect of over 50% in size
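Immunofluorescence of rpS6 phosphorylation in Tsc2-/-, p53-/- MEFs after 24 h compound exposure, normalized to propidium iodide signal. Activity is expressed as % positive cells, thresholded with 7.5 nM rapamycin.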
PMP22 txn: PMP22 gene transcription modulation. S16 Pmp22-F2sN Schwann cells, FLuc/NLuc coincidence luminescence, 24 h. hit rate 2% among 43,000. AID 1508649. Potency, µM (highest dose often 57.5 µM), actives largely listed as inhibitors; active = clear falling dose curves in both reporters; inconclusive = both reporters move, but less clearly or upward; inactive = either reporter flat; the % is the NLuc reporter signal
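Schwann cells carrying the coincidence reporter were exposed to library compounds for 24 h at 37C, then lysed and read for FLuc and, after quenching, NLuc luminescence on a CCD imager.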
S16 F2sN tox: S16 Schwann cell cytotoxicity. S16 Pmp22-F2sN Schwann cells viability, CellTiter-Glo, 24 h. Potency, µM (series often up to 57.5 µM), hits mostly cytotoxic. hit rate 0.48% among 43,000; note: nearly all actives have a fitted effect of over 65% in size
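Luminescence from CellTiter-Glo, read by CCD camera after a 15 min room-temperature incubation, served as the viability signal. Reporter Schwann cells (S16 Pmp22-F2sN) had been treated with pin-transferred compounds for 24 h at 37C.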
NLuc saturating: counter-screen for PMP22 expression modulators: NanoLuc inhibition, saturating substrate | hit rate 4% among 690 | Secreted NLuc enzyme (filtered S16 cell medium), Nano-Glo luminescence | shares compounds with PMP22 txn | Potency, µM (highest dose often 57.5 µM), hits mostly inhibitors
NLuc Km counter: inhibits NanoLuc under Km conditions, PMP22 counter-screen; shares compounds with PMP22 txn; secreted NLuc enzyme, coelenterazine luminescence, Km conditions; Potency, µM (top dose mostly 57.5 µM), actives largely listed as inhibitors; hit rate 5% among 690; AID 1508639
FLuc counter: firefly luciferase enzyme inhibition artifact for PMP22 screen; shares compounds with PMP22 txn; purified P. pyralis FLuc, luminescence, 10 min; Potency, µM (top dose mostly 57.5 µM), most hits filed as inhibitors; 690 tested, under 10 active; AID 1508640
Target sequence (P08659 whole entry, looked up): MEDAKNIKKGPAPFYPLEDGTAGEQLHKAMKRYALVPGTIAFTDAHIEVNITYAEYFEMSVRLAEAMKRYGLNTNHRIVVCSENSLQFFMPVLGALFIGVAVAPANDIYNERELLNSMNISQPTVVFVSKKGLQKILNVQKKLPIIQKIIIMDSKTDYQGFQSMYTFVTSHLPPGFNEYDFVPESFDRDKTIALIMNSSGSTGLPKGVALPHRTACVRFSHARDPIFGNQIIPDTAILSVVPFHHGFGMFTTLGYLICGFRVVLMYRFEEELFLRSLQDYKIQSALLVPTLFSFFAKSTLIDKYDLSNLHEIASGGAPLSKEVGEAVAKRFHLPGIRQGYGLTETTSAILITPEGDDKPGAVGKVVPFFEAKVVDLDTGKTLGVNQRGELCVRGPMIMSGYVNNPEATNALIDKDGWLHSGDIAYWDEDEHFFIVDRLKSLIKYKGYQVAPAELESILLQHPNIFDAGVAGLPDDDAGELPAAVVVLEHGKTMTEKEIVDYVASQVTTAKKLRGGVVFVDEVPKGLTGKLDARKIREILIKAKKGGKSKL
S16 F2sN tox cnf: confirmation of cytotoxicity in S16 Pmp22-F2sN Schwann cells (luciferase reporters placed in the Pmp22 gene); S16 Schwann cells viability, CellTiter-Glo ATP luminescence, 24 h; shares compounds with PMP22 txn; Potency, µM (titrated, usually from 57.5 µM), most hits filed as cytotoxic; hit rate 7% among 690; AID 1508641
PMP22 txn conf: confirmation of modulators of PMP22 gene transcription in S16 cells; Potency, µM (top dose mostly 57.5 µM), most hits filed as inhibitors; AID 1508646; hit rate 22% among 690; S16 Schwann cells Pmp22-F2sN, dual luciferase, 24 h; shares compounds with PMP22 txn; active = clear falling dose curves in both reporters; inconclusive = both reporters move, but less clearly or upward; inactive = either reporter flat; the % is the FLuc reporter signal
PMP22 HiBiT cnf: rat PMP22 protein level modulation, confirmatory; shares compounds with PMP22 txn; S16 Schwann cells Pmp22-HiBiT, luminescence, 48 h; Potency, µM (titrated, usually from 27.9 µM), most hits filed as inhibitors; 95 tested, under 10 active; AID 1508647
Hits are given with their value; . = inactive; ? = inconclusive; / = no result given. Sampled rows, rich in hits. Any-hit rate of the full collection: about 2.6%. Unless noted, calls come from the whole dose curve; as a rule, active = well fitted curve in the direction sought with a large enough effect; inconclusive = small, poorly fitted or top-dose-only effect, or another doubt; inactive = no such curve, though single readings can be large; an effect the other way counts as inactive or inconclusive.

SMILES	SKOV3 invasion	mTORC1 inh	PMP22 txn	S16 F2sN tox	others
CCOc1ccc(N(C(C)C(=O)Nc2cc(Cl)ccc2OC)S(C)(=O)=O)cc1 (stereo not drawn)	?	7.4µM	?	?
CCCCNC(=O)c1cc(-c2cccnc2)nc2ccc(S(=O)(=O)NCCCC)cc12	.	?	?	25µM
C[C@@H]1CC[C@H]2[C@@H](C)C(=O)O[C@@H]3O[C@@]4(C)CC[C@H]1[C@]32OO4	.	/	/	/
CC1=C2C[C@@H]3[C@@H](CC=C4C[C@@H](O)CC[C@@]43C)[C@@H]2CC[C@]12O[C@H]1C[C@H](C)CN[C@H]1[C@H]2C	.	/	/	/
CC(C)[C@]12O[C@@H]1[C@@H]1O[C@]13[C@]1(O[C@H]1C[C@@H]1C4=C(CC[C@@]13C)C(=O)OC4)[C@H]2O	.	/	/	/
CC(C)(O)C=CC(=O)[C@](C)(O)[C@H]1[C@H](O)C[C@]2(C)[C@@H]3CC=C4[C@@H](C=C(O)C(=O)C4(C)C)[C@]3(C)C(=O)C[C@@]12C	1µM	/	/	/
COC[C@H]1OC(=O)c2coc3c2[C@@]1(C)C1=C(C3=O)[C@@H]2CC[C@H](O)[C@@]2(C)C[C@@H]1OC(C)=O	.	/	/	/
COc1ccc(NC(=O)CCn2cnc3onc(-c4ccc(F)cc4)c3c2=O)cc1OC	.	?	11µM	?
N#C[C@H](O[C@@H]1O[C@H](CO[C@@H]2O[C@H](CO)[C@H](O)[C@H](O)[C@H]2O)[C@H](O)[C@H](O)[C@H]1O)c1ccccc1	.	/	/	/
Cc1c(Cl)cccc1NC(=O)c1oc2ccc(S(=O)(=O)N3CCC4(CC3)OCCO4)cc2c1C	.	13µM	14µM	?	NLuc saturating=.;NLuc Km counter=.;FLuc counter=.;S16 F2sN tox cnf=.;PMP22 txn conf=?;PMP22 HiBiT cnf=.
O=C(NCCSc1c(-c2ccc(F)cc2)[nH]c2ccccc12)c1ccc(S(=O)(=O)N2CCOCC2)cc1	?	15µM	?	?
CC1=C(O)C(=O)C=C2C1=CC=C1[C@@]2(C)CC[C@@]2(C)[C@@H]3C[C@](C)(C(=O)O)CC[C@]3(C)CC[C@]12C	4.2µM	/	/	/
COc1ccc(C(=O)Nc2ccc(Cl)cc2C(=O)c2ccccc2)c(OC)c1	.	.	.	.
Cc1c(N)nc([C@H](CC(N)=O)NC[C@@H](N)C(N)=O)nc1C(=O)N[C@H](C(=O)N[C@@H](C)[C@H](O)[C@@H](C)C(=O)N[C@@H](C(=O)NCCc1nc(-c2nc(C(=O)NCCC[S+](C)C)cs2)cs1)[C@@H](C)O)C(O[C@H]1O[C@H](CO)[C@H](O)[C@@H](O)[C@@H]1O[C@H]1O[C@H](CO)[C@@H](O)[C@H](OC(N)=O)[C@H]1O)c1cnc[nH]1 (stereo partly drawn)	.	/	/	/
